Not all results are given here.
aSyn 5UTR act: Activators working through SNCA 5'UTR binding (MLPCN); alpha-synuclein 5'UTR reporter, activators screen; activity score, % (tested at 7.5 µM), hits read low; actives 7.1% (n = 300,000); AID 1814; in the data active = activity score below about -60%
Starred values were filed as active, the others as inactive.

SMILES	aSyn 5UTR act
CC(=O)c1c(C)[nH]c(C(=O)OCc2ccccc2F)c1C	-100.7*
COc1cccc(-c2nc(-c3ccc(NC(=O)c4cccnc4)cc3)no2)c1	-105.8*
COc1cc2c(C#N)c(N3CCc4ccccc4C3)nc(N)c2c(N)n1	-88.5*
CCc1ccc(NC(=O)N2CCCCCC2)cc1	-123.6*
COc1ccc2oc3ccc(OC)cc3c(=O)c2c1	-189.5*
Cc1ccc(N/C=C(/C#N)c2ccsc2)cc1C	-172.2*
Cc1ccc(NC(=O)C2COc3ccccc3O2)cc1 (stereo not drawn)	-153.6*
Clc1cccc(Nc2nc(-c3ccncc3)cs2)c1	-159.3*
c1ccc(Oc2cc(-n3cccn3)ncn2)cc1	-139.6*
CCC1(c2ccccc2)NC(=S)N(c2ccc(C)cc2)N1 (stereo not drawn)	-85.4*
Cc1ccc(C(=O)Nc2ccc3c(c2)OCCO3)c(C)c1	73.5
Cc1scc(C(=O)N/N=C/c2ccco2)c1C	-86.4*
COCC(=O)Nc1nc(-c2ccccc2)ns1	-77.8*
Cc1ccnc(Nc2nc(-c3sc(C)nc3C)cs2)c1	-160.6*
Brc1ccccc1C1=Nn2c(nnc2-c2ccccc2)SC1	57.5
CC(Oc1cccc(Cl)c1)C(=O)Nc1nc(-c2ccccn2)cs1 (stereo not drawn)	63.7
CCN=c1scc(-c2ccco2)n1/N=C/c1ccc(O)cc1	-172.8*
Cc1ccnc(NC(=O)c2cc3ccccc3o2)c1	97.0
COc1cccc(C2=CC(c3cccc(OC)c3OC)n3nnnc3N2)c1 (stereo not drawn)	-294.6*
O=C(/C=C/Nc1ccccc1)c1ccc(Oc2ncccn2)cc1	-243.5*
O=C(Nc1ccccn1)c1ccc(NC(=O)c2ccco2)cc1	-141.2*
COc1ccc(-c2csc(NC(=O)CSc3n[nH]c(N)n3)n2)cc1	-123.3*
COc1cc(/C=N/NS(=O)(=O)c2ccc(C)cc2)ccc1OCc1cccc(C(=O)O)c1	89.8
Cn1c(CNc2ccc(Cl)cc2)nc2ccccc21	-176.4*
COc1ccc(C(=O)C[n+]2ccc3ccccc3c2C)cc1	-143.8*
SMILES	aSyn 5UTR act
CSc1nc2sc(-c3ccccc3)cc2c(=O)n1N	-74.2*
CCCCOc1ccc(C(=O)N=c2sccn2C)cc1OC	-164.0*
Cc1cc(O)c(C(=O)/C=C/c2ccc(Cl)cc2)c(=O)o1	-172.2*
Cc1c(O)ccc(/C(Cc2ccc3ccccc3n2)=N\O)c1O	-76.3*
C=CCSc1nnc(-c2ccc([N+](=O)[O-])cc2)o1	-139.9*
O=[N+]([O-])c1ccc(C23CC4CC(CC(O)(C4)C2)C3)cc1	-87.3*
CCc1ccc(NC(=O)c2ccc3ncsc3c2)cc1	-155.2*
O=C(Nc1nc2cc3c(cc2s1)OCCO3)c1ccc([N+](=O)[O-])o1	-301.1*
CN1CCN(C2Cc3ccc(F)cc3Sc3cc(F)c(Cl)cc32)CC1 (stereo not drawn)	102.2
COc1ccc2nc3ccccc3nc2c1N	-67.4*
CCCCC(=O)Nc1cccc(-c2cn3ccccc3n2)c1	-77.9*
Brc1ccccc1/C=N/Nc1ccc2ccccc2n1	-256.3*
N#CC1=C(N)Oc2c(ccc3ccccc23)C1c1cccs1 (stereo not drawn)	110.2
CC/C(C)=N\Nc1nc(-c2cc3cc(OC)ccc3oc2=O)cs1	-118.9*
O=C(CN1C(=O)c2ccccc2S1(=O)=O)c1ccc(O)c(O)c1	63.5
CCCCc1nc2cc(C(=O)N3CCC(O)CC3)ccc2o1	-82.7*
Brc1ccc(COc2cccc3cccnc23)cc1	-81.2*
O=C(CSc1nnc2ccccn12)c1ccc(Cl)cc1	-67.4*
Cc1cc2oc3ccc(NCCCN4CCOCC4)cc3c(=O)c2cc1C	-96.7*
CNc1ccc(/C=C(\C#N)c2ccccn2)cc1[N+](=O)[O-]	-156.9*
N/C(=N\OC(=O)/C=C/c1ccccc1)c1ccncc1	-133.0*
CCN1CCN(C(=O)c2cc3ccc(OC)cc3[nH]2)CC1	-134.7*
COc1ccc(C(=O)/C=C/Nc2cc(C)on2)c(OC)c1	-72.3*
Cc1ccc(O)c(C2=NNC(c3ccc(Cl)cc3)C2)c1 (stereo not drawn)	-127.6*
CCOc1ccc(NC(=S)NCc2nc3ccccc3[nH]2)cc1	-69.3*
SMILES	aSyn 5UTR act
CCOc1ccc(NC(=O)CSc2nccn2C)cc1	-64.9*
O=C(NC1CCCC1)c1cc(-c2ccc(Cl)cc2)on1	-233.5*
O=C(Nc1cc(N2CCCCC2)ncn1)c1ccc(F)cc1	-86.3*
Nc1ccc(SC(F)(F)F)cc1	-70.0*
O=C(Cn1cnc2c(oc3ccccc32)c1=O)c1ccccc1	-105.7*
CCS(=O)(=O)c1ncc(Cl)c(C(=O)Nc2ccc(S(=O)(=O)N3CCC(C)CC3)cc2)n1	65.1
CC(=O)NC1Sc2ccccc2N=C1c1ccccc1 (stereo not drawn)	-180.7*
O=C(Nc1ncccc1Cl)C1COc2ccccc2O1 (stereo not drawn)	-106.9*
O=C(Cn1nnc(-c2ccccc2F)n1)N1CCCCC1	-120.2*
COc1ccc(C(=O)CNc2ccc3ccccc3c2)cc1	-70.1*
CCSc1nnc(-c2ccccc2N)c(=O)[nH]1	-67.5*
CCN(CC)S(=O)(=O)c1ccc(Nc2nc3ccccc3n3nnnc23)cc1	-86.6*
COc1ccccc1C(=O)O/N=C(\N)c1ccc(Cl)cc1	-263.7*
Cc1nc2ccccc2c(=O)n1/N=C/c1ccc([N+](=O)[O-])o1	-63.6*
S=C(NCCN1CCOCC1)Nc1ccc(-c2nc3ccccc3[nH]2)cc1	-129.3*
CCc1cccc(NC(=O)c2ccc(Br)o2)c1	-116.3*
O=C(/C=C/c1cccc([N+](=O)[O-])c1)Nc1ccc(Cl)cn1	-92.0*
Cc1ccc(NC(=O)Cc2ccc(F)cc2)cc1	-81.0*
COc1ccc(/C(C)=N/Nc2ccccc2Cl)c(O)c1	-102.4*
COc1ccc(Cl)cc1-c1nc(-c2ccc(NC(=O)c3cccs3)cc2)no1	-119.9*
CCc1ccc2oc(-c3cc(N=Cc4cccc(OC)c4O)ccc3O)nc2c1	-146.0*
CC(C)C(=O)N1CCN(c2nc3ccc(Cl)cc3s2)CC1	-139.6*
Fc1ccccc1NC(=S)NCCc1ccccc1	-117.8*
O=C(COc1ccc(Cl)cc1Cl)Nc1cccnc1	-122.0*
COc1cccc(-c2nc(-c3ccccn3)no2)c1	104.1
SMILES	aSyn 5UTR act
CC(/C=N/Nc1nc2ccccc2[nH]1)=C\c1ccccc1	-70.0*
COCCCNC(=S)Nc1ccc2c(c1)OCCO2	-115.8*
COc1cccc2cc(-c3nc(-c4cccs4)cs3)c(=O)oc12	-174.1*
Cc1cc(NC(=O)c2noc3c2CCc2ccccc2-3)no1	-77.0*
COc1cccc(NCc2cc(=O)oc3cc(-c4ccccc4)c(O)cc23)c1	-128.3*
c1ccc(CNc2ncnc3c2ncn3C2CCCCO2)cc1 (stereo not drawn)	-104.1*
CN1CCN(/N=C/c2ccc(Cl)c(Cl)c2)CC1	-144.7*
CCC(C)NC(=O)c1cn(-c2cccc(C)n2)cn1 (stereo not drawn)	-110.5*
CC1CCCN(C(=S)Nc2ccc(Nc3ccccc3)cc2)C1 (stereo not drawn)	-123.2*
COc1nc(-c2ccc(C)cc2)ccc1-c1noc(-c2ccco2)n1	-69.8*
CC(=O)c1ccc(OCC(=O)c2cc(C)n(-c3ccc4c(c3)OCO4)c2C)cc1	-65.3*
COc1cccc(C(=O)Nc2ccc3[nH]c(=O)[nH]c3c2)c1OC	67.8
Cc1cc2nc(-c3ccc(SCC(=O)NC(C)C)nc3)[nH]c2cc1C	-134.4*
CCOc1ccc(OCc2ccc(C(=O)N3CCOCC3)cc2)cc1	-91.2*
c1ccc(-c2n[nH]c(-c3ccccn3)n2)cc1	-113.8*
Cc1ccc(N2C(=O)c3cccc4c(N)ccc(c34)C2=O)c2cccnc12	99.8

Screening data: PubChem, Broad Institute
